Inhibition data for 90 compounds are collected here from PubChem BioAssay AID1671202 (University of Kansas High Throughput Screening Laboratory, 2021).

Values joined by “and” are separate entries in the source; they are usually repeats but may differ in a detail not shown here. Equal entries are not always repeated. The campaign covered roughly 190,000 compounds. About 6,900 (3.6%) were called active. What follows is part of a selection rich in actives, with near analogues and random picks from the rest. A number with no mark means an inactive call. Rule as the data show it: active = inhibition above about 50%; inactive = the rest.

Chain of Huntingtin (Homo sapiens) (P42858 whole entry, looked up, stated change not applied): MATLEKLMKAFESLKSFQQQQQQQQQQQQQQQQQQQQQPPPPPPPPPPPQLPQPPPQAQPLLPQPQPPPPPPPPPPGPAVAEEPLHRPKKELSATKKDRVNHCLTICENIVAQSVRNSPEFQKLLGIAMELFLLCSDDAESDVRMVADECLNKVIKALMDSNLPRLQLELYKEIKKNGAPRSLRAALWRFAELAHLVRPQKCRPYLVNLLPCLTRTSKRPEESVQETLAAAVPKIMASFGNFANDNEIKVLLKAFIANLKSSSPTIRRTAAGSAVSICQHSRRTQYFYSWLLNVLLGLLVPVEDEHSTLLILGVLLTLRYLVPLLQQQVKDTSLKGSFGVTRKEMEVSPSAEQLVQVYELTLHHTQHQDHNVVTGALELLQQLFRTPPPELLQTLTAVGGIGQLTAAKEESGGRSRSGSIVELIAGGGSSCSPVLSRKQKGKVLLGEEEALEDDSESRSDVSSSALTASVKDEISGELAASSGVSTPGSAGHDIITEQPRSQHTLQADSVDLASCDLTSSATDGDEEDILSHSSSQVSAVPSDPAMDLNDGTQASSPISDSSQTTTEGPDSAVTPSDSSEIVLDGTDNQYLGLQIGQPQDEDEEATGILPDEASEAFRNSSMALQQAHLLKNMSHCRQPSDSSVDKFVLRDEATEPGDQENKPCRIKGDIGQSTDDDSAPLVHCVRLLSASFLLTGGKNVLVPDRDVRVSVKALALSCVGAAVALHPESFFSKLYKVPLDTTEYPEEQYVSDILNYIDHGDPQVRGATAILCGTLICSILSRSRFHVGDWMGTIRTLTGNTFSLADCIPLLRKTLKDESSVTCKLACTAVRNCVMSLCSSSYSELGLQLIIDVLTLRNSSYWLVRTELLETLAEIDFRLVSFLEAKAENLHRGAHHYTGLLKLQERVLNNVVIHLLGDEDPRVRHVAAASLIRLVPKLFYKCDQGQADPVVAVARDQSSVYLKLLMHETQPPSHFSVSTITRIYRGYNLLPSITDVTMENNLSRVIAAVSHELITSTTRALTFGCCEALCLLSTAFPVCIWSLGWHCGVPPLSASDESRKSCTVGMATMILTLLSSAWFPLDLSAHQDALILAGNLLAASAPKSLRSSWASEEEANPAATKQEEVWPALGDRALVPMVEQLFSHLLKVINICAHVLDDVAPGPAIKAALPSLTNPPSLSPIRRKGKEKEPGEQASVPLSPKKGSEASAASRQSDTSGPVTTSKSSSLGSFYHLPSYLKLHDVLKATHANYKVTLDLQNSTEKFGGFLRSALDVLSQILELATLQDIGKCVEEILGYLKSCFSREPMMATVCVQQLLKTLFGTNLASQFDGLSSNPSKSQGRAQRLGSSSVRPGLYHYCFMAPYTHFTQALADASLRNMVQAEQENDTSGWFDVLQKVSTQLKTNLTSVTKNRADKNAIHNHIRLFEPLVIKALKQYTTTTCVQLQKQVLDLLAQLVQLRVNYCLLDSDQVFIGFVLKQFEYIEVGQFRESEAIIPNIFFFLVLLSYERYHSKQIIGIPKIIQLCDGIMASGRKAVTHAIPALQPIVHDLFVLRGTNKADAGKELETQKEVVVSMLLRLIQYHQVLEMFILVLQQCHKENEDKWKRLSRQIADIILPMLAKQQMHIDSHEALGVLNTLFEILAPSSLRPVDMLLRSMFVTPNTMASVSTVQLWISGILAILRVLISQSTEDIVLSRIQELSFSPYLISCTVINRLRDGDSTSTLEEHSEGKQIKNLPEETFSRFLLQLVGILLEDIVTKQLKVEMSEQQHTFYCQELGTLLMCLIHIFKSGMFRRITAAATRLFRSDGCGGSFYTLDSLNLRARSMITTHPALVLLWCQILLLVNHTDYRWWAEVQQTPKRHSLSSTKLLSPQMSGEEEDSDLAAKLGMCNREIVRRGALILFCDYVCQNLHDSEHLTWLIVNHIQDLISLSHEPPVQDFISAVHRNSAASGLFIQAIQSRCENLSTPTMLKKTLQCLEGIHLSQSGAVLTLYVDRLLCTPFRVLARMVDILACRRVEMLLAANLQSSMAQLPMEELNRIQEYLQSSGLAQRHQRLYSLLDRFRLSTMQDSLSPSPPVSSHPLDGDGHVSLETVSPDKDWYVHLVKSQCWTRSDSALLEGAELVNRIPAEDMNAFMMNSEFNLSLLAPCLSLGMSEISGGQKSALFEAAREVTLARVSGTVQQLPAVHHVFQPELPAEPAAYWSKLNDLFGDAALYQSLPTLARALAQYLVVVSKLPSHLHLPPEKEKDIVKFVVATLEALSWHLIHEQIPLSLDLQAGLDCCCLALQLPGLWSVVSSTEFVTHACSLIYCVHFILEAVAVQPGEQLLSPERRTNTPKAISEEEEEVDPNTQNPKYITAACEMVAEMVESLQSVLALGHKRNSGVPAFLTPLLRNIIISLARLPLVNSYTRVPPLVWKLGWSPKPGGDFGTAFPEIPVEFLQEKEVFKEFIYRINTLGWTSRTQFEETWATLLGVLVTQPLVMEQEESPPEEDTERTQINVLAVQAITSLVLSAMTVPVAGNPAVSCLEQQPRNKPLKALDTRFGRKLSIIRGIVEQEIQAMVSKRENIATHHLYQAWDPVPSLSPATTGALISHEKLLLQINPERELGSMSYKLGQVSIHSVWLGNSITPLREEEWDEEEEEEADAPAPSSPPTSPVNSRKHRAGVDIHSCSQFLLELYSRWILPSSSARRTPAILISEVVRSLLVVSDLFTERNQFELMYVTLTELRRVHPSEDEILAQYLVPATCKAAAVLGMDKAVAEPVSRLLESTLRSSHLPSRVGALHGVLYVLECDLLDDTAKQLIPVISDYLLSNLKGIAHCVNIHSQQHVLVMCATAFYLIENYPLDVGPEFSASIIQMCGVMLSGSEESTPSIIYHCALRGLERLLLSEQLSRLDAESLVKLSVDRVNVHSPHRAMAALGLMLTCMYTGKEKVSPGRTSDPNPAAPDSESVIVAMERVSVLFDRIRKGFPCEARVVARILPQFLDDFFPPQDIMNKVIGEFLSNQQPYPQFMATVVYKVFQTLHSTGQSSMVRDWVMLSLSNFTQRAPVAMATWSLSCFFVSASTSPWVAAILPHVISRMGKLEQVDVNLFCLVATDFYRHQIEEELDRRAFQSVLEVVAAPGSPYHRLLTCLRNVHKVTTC

This assay addresses Huntingtin (Homo sapiens) (UniProt P42858). The assay is described as follows: mutant huntingtin-calmodulin interaction inhibitors – biochemical, AlphaScreen, primary screen (AID 1671202).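 Also: 0% = both proteins with DMSO and 100% = one protein alone.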 The settings on record: AlphaScreen His-mHTT/GST-CaM binding, luminescence; at 15 µM, hits give high values.
In the case of `CC(=O)C1=C(O)C(=O)N(c2nccs2)C1c1ccc([N+](=O)[O-])cc1` (stereo not given), the inhibition is 10.1%.
Regarding `COc1ccc(CCNC(=O)N2CC(c3nc(-c4ccccn4)no3)C2)cc1`, the inhibition was -18.5%.
The same measure for `COc1nccnc1NS(=O)(=O)c1ccc(NC(=O)c2ccc(C(C)(C)C)cc2)cc1`: 13.2%; for `CC(=O)NCCc1csc(C2CCN(C(=O)C3(c4ccccc4)CC3)CC2)n1`: 0.81%.
The same measure for `CC(=O)c1ccc(NC(=O)c2ccc(CN(c3ccc(C)c(C)c3)S(C)(=O)=O)cc2)cc1`: 3.8%; for `CCC(Sc1nc2n[nH]c(C)c2c(=N)n1-c1ccc(Br)cc1)C(=O)NCCOC` (stereo not given): 75% (active).
Then `CCNC(=O)C1Cc2ccc(OC)cc2N2CCN(c3ccccc3OC)CC12` (stereo not given), with 47%.
As for `C=CCn1c(-c2ccc(Cl)cc2)csc1=Nc1c(C)n(C)n(-c2ccccc2)c1=O`, the inhibition is 66% (active).
In the case of `O=C(Nc1ccc(Cn2cncn2)cc1)c1ccc(Cl)cc1`, the inhibition is 17.8%.
Take `Cc1cc(C)n(CC(=O)N2CCCC3(C2)Nc2cccnc2NC3=NC2CCCC2)n1` (stereo not given): the inhibition was -1.34%.
The same measure for `CCOc1ccc(NS(=O)(=O)c2ccc(Cl)cc2)cc1`: -13%; for `CC1=C(C(=O)Nc2ccc(Cl)cc2)C(c2ccc(Cl)cc2Cl)n2ncnc2N1` (stereo not given): 59% (active).
Turning to `O=C(Nc1ccc(N2CCN(C(=O)C3CCCC3)CC2)nc1)c1ccc(F)cc1F`, the inhibition is 1.5%.
In the case of `CCOc1ccc(CN2C(=O)CCC2(C)C(=O)NC2CCCC2)cc1OC` (stereo not given), the inhibition was 16%.
Then `Cn1c(C2CCN(C(=O)Cc3ccccc3)C2)nc2ccncc21` (stereo not given), with -1.65%.
The same measure for `O=C(Nc1ccc(S(=O)(=O)Nc2ccccn2)cc1)C1OC2OC3(CCCCC3)OC2C2OC3(CCCCC3)OC12` (stereo not given): 22.5%.
The same measure for `N=C1S/C(=C\c2ccc(N3CCOCC3)cc2)C(=O)N1c1ccccc1Cl`: 39%; for `O=C(c1c(F)cccc1F)N1CCN(S(=O)(=O)C2CC2)CC1`: -10.4%.
As to `N#Cc1ccc(C2=COC3(CCCN(C(=O)c4ccccc4)C3)C2)cc1` (stereo not given), the inhibition is 2.5%.
The same measure for `CCCNc1cc(N2CCCC(CCC(=O)Nc3cccc(C)c3C)C2)ncn1` (stereo not given): -0.7%.
As for `O=[N+]([O-])c1cc(Cl)ccc1N1CCCNCC1`, the inhibition is -0.3%.
Then `O=c1[nH]c2c(c(=O)[nH]1)C(c1cc([N+](=O)[O-])ccc1N1CCOCC1)O2` (stereo not given), with 3%; and `Cc1cccc(-c2csc3c(=O)n(Cc4ccc(F)cc4)cnc23)c1`, with -29.4%.
As to `N#C/C(=C\c1ccc(F)cc1)c1nc(-c2cc3ccccc3oc2=O)cs1`, the inhibition is -8%.
The same measure for `CCOc1ccc(C2CC(c3ccccc3Cl)n3nc(N)nc3N2)cc1` (stereo not given): 36.1%; for `COc1ccc(-c2c(C)c3ccc(O)c(CN4CCCC4)c3oc2=O)cc1OC`: 2.3%; for `COc1cccc(C2Nc3ccc(C(=O)O)cc3C3C=CCC32)c1OC` (stereo not given): 15%.
As for `COc1ccc(C2C3=C(CC(C)(C)CC3=O)N=C3c4ccccc4C(=O)C32)cc1` (stereo not given), the inhibition is 62% (active).
Then `Cc1c(N=C2C=C(C(C)C)C(=O)C(C(C)C)=C2)c(=O)n(-c2ccccc2)n1C`, with 8%.
Then `Cc1cccc(-c2nc(C3CCN(C(=O)Cc4ccccc4Br)CC3)no2)c1`, with -7.4%; and `CCOC(=O)c1ccc(Oc2coc3c4c(ccc3c2=O)OCN(C2CCS(=O)(=O)C2)C4)cc1` (stereo not given), with 6.6%.
The same measure for `COc1cccc(CCC(=O)N2CCCN(c3ncccc3-c3nc(C4CC4)no3)CC2)c1`: -31.2%; for `N#Cc1ccc(C(=O)N2CCCC(c3ccnc(Nc4cccc(F)c4)n3)C2)cc1` (stereo not given): 6.41%; for `COc1cccc(C(=O)NC(c2cccc([N+](=O)[O-])c2)c2cc(Cl)c3cccnc3c2O)c1` (stereo not given): 19%.
For the compound `O=C(c1cnc(-c2ccccc2)nc1N1CCSCC1)N1CCCCC1`, the inhibition is 18.3%.
Turning to `COc1ccc(C2CC(c3ccc(Cl)cc3Cl)Nc3nc(N)nn32)cc1OC` (stereo not given), the inhibition is 70.9% (active).
Then `COc1cc(OC)c(C2Oc3ccccc3C3CC(c4cccs4)=NN32)cc1OC` (stereo not given), with 52% (active); and `Cc1ccc(NC(=O)C2CCc3sc(C(=O)N(C)C)cc3C2)cc1Cl` (stereo not given), with 5.44%.
The same measure for `COc1ccc(Nc2nc(Cl)nc(NCCN3CCOCC3)n2)c(OC)c1`: 4%.
Take `Cc1ccc(Nc2nc(-c3ccc(O)cc3O)cs2)nc1`: the inhibition is 100% (active).
As for `CCOC(=O)N1CCC2(CC1)N=C(c1cc(Cl)ccc1O)CC(c1ccc(C)cc1)N2` (stereo not given), the inhibition is 6.77%.
Regarding `O=C(C1CCCC1)N1CCN(Cc2noc(-c3cccc4ccccc34)n2)CC1`, the inhibition is 19.3%.
Consider `CCOc1ccccc1N1CCN(CC2CC3C=CC2C3)CC1` (stereo not given), for which the inhibition is 3.9%.
For `O=C(Nc1c(F)cccc1F)N1CCc2[nH]cnc2C1c1ccncc1` (stereo not given), the inhibition is -5.1%.
The same measure for `COc1cc(C(=O)N2CCC(Cc3ccccc3)CC2)c([N+](=O)[O-])cc1OC`: 54.1% (active); for `COc1ccc(CNC(=O)CC2CCN(C(=O)c3[nH]c(C)c(C)c3C)CC2)cc1`: 11.4%; for `O=C1NC2(CCN(C(=O)c3ccccc3)CC2)Nc2cc(Cl)ccc21`: -7.3%.
Turning to `COc1ccc(C(=O)N2CCOC(COc3ccc(C)cc3)C2)cc1` (stereo not given), the inhibition is 4.7%.
As for `COc1ccc(CN2CCc3nc(N4CCN(c5ncccn5)CC4)ncc3C2)cc1OC`, the inhibition was 55.5% (active).
Consider `Cc1ccc(N2C(=O)C3C4C=CC(CC4)C3C2=O)cc1Cl` (stereo not given), for which the inhibition was -5%.
Then `O=C1c2ccccc2-c2onc3c(N4CCCC4)ccc1c23`, with 64% (active); and `O=C(NCc1cccnc1)c1cc(-c2ccccn2)nc2ccccc12`, with 34%.
As for `O=C1C2C3C=CC(C4CC34)C2C(=O)N1CC1CCCO1` (stereo not given), the inhibition is 0.3%.
Consider `O=C(Cc1ccc(F)cc1)N1CCc2[nH]cnc2C1c1ccccn1` (stereo not given), for which the inhibition was 81.1% (active).
As for `CC(=O)Nc1cc2nn(-c3ccc(Cl)cc3)nc2cc1C`, the inhibition was 0.6% and -5%.
The same measure for `CC(C)(C)NC(=O)N1CCC(CNS(=O)(=O)c2ccc(Br)s2)CC1`: -7.3%; for `COc1ccc([N+](=O)[O-])cc1-n1c(C)ccc1C`: 51.9% (active); for `CC(C)(C)[C@H]1CCSC2=NCCC[C@]2(c2ccccc2)C1`: 7%.
The same measure for `COCCCNC(=O)c1c(NC(=O)c2ccccc2Cl)sc2c1CCCC2`: -17.4%.
The same measure for `C[C@H]1CN(c2ccc(Br)cc2)C(=O)[C@@H]1CC(=O)Nc1ccc(Br)cc1`: 2.2%.
As for `COCC(=O)N1CCCN(c2nc3c(s2)c(C)nn3-c2ccc(C)cc2)CC1`, the inhibition is 45.2%.
Turning to `COc1ccc(C)cc1NC(=O)N1CCc2c(c(COCc3ccccc3F)nn2C)C1`, the inhibition was 33.8%.
The same measure for `COCCN=C1Nc2ccccc2NC12CCCN(C(=O)Cc1cccs1)C2` (stereo not given): 63% (active).
Regarding `O=C(NCCN1CCOCC1)C1CC(=O)N(CCc2c[nH]c3ccc(F)cc23)C1` (stereo not given), the inhibition was -6.88%.
Then `O=C1C(Nc2cccc(Cl)c2)=C(N2CCOCC2)C(=O)c2ccccc21`, with 59% (active); and `Cc1cc(C(=O)NCc2ccc(C)o2)c2cccc(-c3cccs3)c2n1`, with -56.5%; and `Cc1ccc(C2NC(=O)c3c(sc4c3CCCC4)N2)cc1` (stereo not given), with 5%.
Consider `N#CSc1ccc(NC(=O)c2ccc(-n3cnnn3)cc2)cc1`, for which the inhibition is 8.8%.
`O=C(C1CC1)N1N=C(c2ccc(Br)cc2)CC1(O)C(F)(F)F` (stereo not given): the inhibition was -4%.
Take `COc1cc([N+](=O)[O-])ccc1N=Cc1c(C)[nH]n(-c2ccccc2C)c1=O`: the inhibition was 57% (active).
Consider `O=S(=O)(c1cccc(Cl)c1Cl)N1CCN(c2cc(N3CCCC3)ncn2)CC1`, for which the inhibition is 2.9%.
Turning to `CN1CC=C2C(C#N)=C(N)C(C#N)(C#N)C(c3ccc(F)cc3)C2C1` (stereo not given), the inhibition is 6%.
The same measure for `O=S1(=O)c2ccc(Br)cc2OC[C@@H](Cc2ccccc2)N1Cc1cn(Cc2ccco2)nn1`: 5.1%.
For the compound `Cc1ccc2[nH]c3c(c2c1)CCCC3O` (stereo not given), the inhibition is 19.3%.
Consider `Cc1cc2[nH]c(C(=O)Nc3ccccc3F)c(CN3CCOCC3)c2s1`, for which the inhibition is 23%.
Then `O=C1C(Nc2ccc(Br)cc2)=CC(=NS(=O)(=O)c2cccs2)c2ccccc21`, with 80% (active).
For `O=C(Nc1cccs1)N1CCN(c2ccc(-c3ccco3)nn2)CC1`, the inhibition was 52% (active).
As to `O=C(O)c1ccccc1C(=O)Nc1cccc2cccnc12`, the inhibition was 4%.
On to `CC(=O)c1ccc(NC(=O)CSc2ncc(-c3ccc(C)c(C)c3)o2)cc1`, for which the inhibition is 2.5%.
Then `COc1ccc(S(=O)(=O)NCCc2ccccc2)c(C)c1C`, with -7.6%; and `CC1CCC2(CC1)NC(=O)N(CC(=O)NCc1ccco1)C2=O` (stereo not given), with 1.16%.
Take `COc1cccc(N2C(=O)C3CCCN3C2c2ccc(F)cc2)c1` (stereo not given): the inhibition was 5.08%.
Take `O=C(c1cccc2c1CCN2C(=O)C1CC1)N1CCOCC1`: the inhibition is -4.9%.
Then `COc1ccc(-c2coc3c4c(ccc3c2=O)OCN(CC(C)C)C4)cc1`, with -3.5%.
As for `COc1cccc(C(=O)NCC2Cc3cc(OC)ccc3O2)c1` (stereo not given), the inhibition is -0.8%.
In the case of `CC1=C(C#N)C(=O)NC(=O)/C1=C\c1ccc(-c2ccc(Cl)c(C(=O)O)c2)o1`, the inhibition was 13%.
With `O=C(Cc1ccccc1)Nc1ccc(F)c(Cl)c1`, the inhibition is -11.1%.
Regarding `O=C(NCc1ccc2c(c1)OCO2)C1CCc2sc(C(=O)N3CCOCC3)cc2C1` (stereo not given), the inhibition is -0.39%.
Then `COc1ccc(C2C(C(=O)Nc3ccc(Cl)cc3)=C(C)Nc3nnnn32)cc1` (stereo not given), with 23%; and `O=C(Nc1ccc(C(F)(F)F)cc1)N1CCc2c(nc[nH]c2=O)C1`, with -3.4%.

As a reminder, the inhibition is the drop in the measured response relative to a control, in per cent.
